Data on 39 molecules can be found in ChEMBL document CHEMBL3988442, “University of Dundee, Small-Polar-MMV Screening Library” (2021).

In this assay the target is T1, Aspartate--tRNA(Asp/Asn) ligase (Mycobacterium tuberculosis (strain ATCC 25618 / H37Rv)) (UniProt P9WFW3).
T1 sequence (whole entry): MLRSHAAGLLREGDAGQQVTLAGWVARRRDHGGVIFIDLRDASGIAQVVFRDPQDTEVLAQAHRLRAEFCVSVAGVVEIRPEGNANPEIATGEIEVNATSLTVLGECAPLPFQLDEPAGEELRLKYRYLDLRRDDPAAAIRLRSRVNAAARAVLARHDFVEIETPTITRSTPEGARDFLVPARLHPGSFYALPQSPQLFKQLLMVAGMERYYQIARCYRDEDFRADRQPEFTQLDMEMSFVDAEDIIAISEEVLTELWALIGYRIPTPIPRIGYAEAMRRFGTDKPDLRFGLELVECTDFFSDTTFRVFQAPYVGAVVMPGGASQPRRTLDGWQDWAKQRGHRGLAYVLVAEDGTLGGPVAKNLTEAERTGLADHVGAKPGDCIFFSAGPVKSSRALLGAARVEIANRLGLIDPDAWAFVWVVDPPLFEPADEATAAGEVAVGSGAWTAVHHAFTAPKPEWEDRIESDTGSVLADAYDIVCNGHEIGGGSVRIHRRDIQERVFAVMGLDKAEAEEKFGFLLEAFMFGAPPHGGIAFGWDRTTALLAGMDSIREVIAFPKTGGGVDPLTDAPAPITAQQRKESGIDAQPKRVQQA
The experiment in a line: Assay for Asp RNA synthetase-1 from Mycobacterium tuberculosis. The assay is classed as functional. On the set-up: scale not given: in the data most compounds retested in dose-response had high values. The following applies: 30 µM.
Consider `CN(CCO)C(=O)c1coc(CN2CCN(c3ccccc3F)CC2)n1`, for which the Percent Effect is -3.46%.

Turning to `CNC(=O)Cn1cc(C#N)c(=O)c2cc(Br)ccc21`, the Percent Effect is 0.0345%.

As for `Cc1cc(NC(=O)Cn2cc(C#N)c(=O)c3cc(Br)ccc32)no1`, the Percent Effect was -2.42%.

As to `CN(C)CCn1c(=O)oc2ccc(NC(=O)CC(C)(C)C)cc21`, the Percent Effect stood at 0.793%.

With `O=C(NCCCn1ccnc1)N1CCCC1c1ccncc1` (centres undefined), the Percent Effect is -2.68%.

For `O=C1CC(c2cccs2)c2cnn(C3CCCC3)c2N1` (centres undefined), the Percent Effect is -1.62%.

Regarding `Cc1ccc(S(=O)(=O)NCCNC(=O)c2ccoc2)cc1F`, the Percent Effect was -4.4%.

Consider `COC1CCN(C(=O)c2c(Cl)c3ccccc3n2C)CC1`, for which the Percent Effect is -5.5%.

On to `CCC(C(=O)NCc1ccncc1)N(c1cccc(C)c1)S(C)(=O)=O` (centres undefined), for which the Percent Effect is -1.51%.

With `CC(C)n1ccnc1C1CCCN(c2ccnc3ccccc23)C1` (centres undefined), the Percent Effect is -3.69%.

Regarding `Cc1cnn(Cc2cc(F)ccc2F)c1NC(=O)NC1CC1`, the Percent Effect was -1.44%.

Take `Cc1ccc(CN2CCN(CC3CC3)[C@@H]3CS(=O)(=O)C[C@@H]32)cc1C`: the Percent Effect was -3.05%.

With `O=C1CCC2(CCN(Cc3cc(F)ccc3Cl)CC2)CN1C1CCCC1`, the Percent Effect is 0.0575%.

In the case of `CC(=O)Nc1c(C)cnn1Cc1cc(F)ccc1F`, the Percent Effect was found to be 2.1%.

In the case of `CCc1nc(C)c(C(=O)N2C[C@H]3CC[C@@H]2CN(S(=O)(=O)N(C)C)C3)s1`, the Percent Effect is -1.85%.

On to `CCC(=O)NCC(=O)NCc1cc(Br)ccc1OC(F)F`, for which the Percent Effect is -1.92%.

On to `COc1c(CNC2CCc3c(Cl)cccc32)c(C)nn1C` (centres undefined), for which the Percent Effect was -1.71%.

As for `CC(C)(N)CN1CCC(c2nnc(CN3CCCC3)n2C2CC2)CC1`, the Percent Effect is -1.87%.

For the molecule `CC(NC(=O)NCCCn1cccn1)c1cccnc1` (centres undefined), the Percent Effect was -3.83%.

Take `Cc1ccc(C(=O)N2Cc3ccccc3C2)cc1N1CCNC1=O`: the Percent Effect was -0.287%.

On to `Cn1ccnc1SCc1nc(C(C)(C)NC(=O)OC(C)(C)C)no1`, for which the Percent Effect was -0.333%.

Turning to `COc1cccc(S(=O)(=O)CCN2CCC3(CC2)OCCO3)c1`, the Percent Effect is -0.724%.

Consider `O=S(=O)(Cc1ccccc1F)NCCCN1CCCCC1`, for which the Percent Effect turned out to be 0.172%.

As to `O=C(CC1=CCCCC1)NCCc1csc(N2CCCC2)n1`, the Percent Effect was found to be 2.52%.

In the case of `COC(=O)CCN1CCCC1c1ccccc1Cl` (centres undefined), the Percent Effect was found to be 2.1%.

On to `COc1ccc(NC(=O)CCC2CCCN(Cc3ncon3)C2)cc1Cl` (centres undefined), for which the Percent Effect was -0.862%.

As for `COc1cccc(S(=O)(=O)CCN2CCCCC2)c1`, the Percent Effect is 3.32%.

On to `c1cnn(Cc2nnc(C3CCN(C4CCOCC4)CC3)n2C2CC2)c1`, for which the Percent Effect is -4.17%.

As to `CCc1nc(NS(=O)(=O)c2ccc(C)cc2Cl)no1`, the Percent Effect was -5.6%.

Take `COc1ccc(CNC(C)c2cccc(Cl)c2)c(OC)c1OC` (centres undefined): the Percent Effect was -3.05%.

In the case of `O=C(NCCCc1ccncc1)C1CCCN(Cc2ccco2)C1` (centres undefined), the Percent Effect was found to be 2.17%.

For `CN1C(=O)CC(C(=O)O)C12CCN(Cc1ccc(Cl)cc1F)CC2` (centres undefined), the Percent Effect was -1.62%.

For the molecule `Cc1cc(C(=O)NC2CCCN(c3ccccc3)C2=O)on1` (centres undefined), the Percent Effect is 0.287%.

For the molecule `Cc1cnn(CCNCc2ccc(OCc3csc(C)n3)cc2)c1`, the Percent Effect was -0.126%.

In the case of `CCNC(=O)NC(=O)CSC(C)c1c(F)cccc1F` (centres undefined), the Percent Effect is -1.51%.

In the case of `COCCN(C)CC(=O)N1C[C@H]2CC[C@@H]1CN(C(=O)c1ccncc1)C2`, the Percent Effect was -1.85%.

As to `c1cn(Cc2nnc(C3CCN(c4nccs4)CC3)n2C2CC2)cn1`, the Percent Effect was -3.69%.

With `Cc1ncc(C(=O)N2C[C@H]3CC[C@@H]2CN(S(=O)(=O)N(C)C)C3)c(C)n1`, the Percent Effect was -0.678%.

`CCc1nc(NS(=O)(=O)c2ccc(F)cc2C)no1`: the Percent Effect is -2.08%.
